# “And” between values parts separate entries of the source, which are not always exact repeats. Identical values can stand only once. About 5,800 (36%) of roughly 16,000 compounds were called active. About 23% were inconclusive and are not listed. The call rests on the fitted dose curve; in most records, active means well fitted curve in the direction sought with a large enough effect; inconclusive means small, poorly fitted or top-dose-only effect, or effect the other way; inactive means no such curve, though single readings can be large or run the other way. The list shows a part of the results. More than one record can exist for a structure, and the calls need not agree.
# Molecular target: Cytochrome P450 2C19 (Homo sapiens) (UniProt P33261)
# Assay: Cytochrome panel assay with activity outcomes
# Conditions: recombinant CYP, pro-luciferin dealkylation, luminescence, p450-cyp2c19; series mostly up to 57.1 µM
# On the % scale 0 is the no-effect control and ±100 the full control effect.
# Sequence of Cytochrome P450 2C19 (Homo sapiens) (P33261 whole entry, looked up): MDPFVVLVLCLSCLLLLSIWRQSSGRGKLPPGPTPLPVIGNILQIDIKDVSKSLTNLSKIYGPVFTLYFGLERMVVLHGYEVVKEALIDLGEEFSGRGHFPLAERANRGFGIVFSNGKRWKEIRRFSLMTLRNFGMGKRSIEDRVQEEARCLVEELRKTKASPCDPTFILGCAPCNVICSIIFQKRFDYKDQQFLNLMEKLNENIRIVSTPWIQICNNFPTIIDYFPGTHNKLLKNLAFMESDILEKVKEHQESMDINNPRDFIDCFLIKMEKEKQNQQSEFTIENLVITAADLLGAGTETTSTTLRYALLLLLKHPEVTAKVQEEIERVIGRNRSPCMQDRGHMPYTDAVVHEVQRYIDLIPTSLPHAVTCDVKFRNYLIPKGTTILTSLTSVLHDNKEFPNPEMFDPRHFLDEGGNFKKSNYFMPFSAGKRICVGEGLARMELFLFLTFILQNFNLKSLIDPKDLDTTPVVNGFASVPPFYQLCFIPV
SMILES,AC50,"activity, negative = inhibition"
CN1CC(c2ccccn2)C2(SC(=S)N(Cc3ccccc3)C2=O)C12C(=O)Nc1ccccc12 (configuration not stated),1.12 µM (active),
Cc1c(Cl)c([N+](=O)[O-])nn1Cc1ccc(C(=O)N/N=C\c2cccc(Br)c2)o1,1.12 µM (active),
Cc1cc(C)cc(NC(=O)CCc2nc3ccccc3[nH]2)c1,1.58 µM (active),
C=CC[n+]1c(-c2ccc(C)cc2)csc1NNC(=O)Nc1ccccc1,5.01 µM (active),
CCOc1ccccc1OCCOc1ccc(F)cc1,4.47 µM (active),
CCOC(=O)c1nc(N)sc1C(=O)OCC,inactive,
CN(C)C(=O)c1ccc(-c2nccc(NCc3ccccc3)n2)cc1,inactive,
CC1=CC(=O)CC(C)(C)[C@]1(O)/C=C\C(C)=C\C(=O)O,,-25.7% [at 11.4 µM] (inactive)
c1ccc2c(CSc3nnc(-c4ccncc4)o3)cccc2c1,0.282 µM (active),
CCCCCCc1c(C[C@H](N)C(=O)O)o[nH]c1=O,inactive,
CN(C)CCCn1cc(C2=C(c3c[nH]c4ccccc34)C(=O)NC2=O)c2ccccc21,inactive,
CCN1CCc2c(sc(NC(=S)NC(=O)c3ccccc3)c2C#N)C1,inactive,
O=C(c1cccc(F)c1)N1CCC2(CC1)CCN(c1ccncc1)CC2,inactive,
CC(=O)N1CCN(c2ccccc2NC(=O)COc2ccc(Br)cc2)CC1,14.1 µM (active),
CC(C)NC(=O)CC(=O)N/N=C/c1ccc(F)cc1,inactive,
CCOC(=O)c1nnn(-c2nonc2N)c1-c1ccccc1,2.82 µM (active),
COc1cc(Br)c(C(C)NC(=O)c2cccc(Br)c2)cc1OC (configuration not stated),2.24 µM (active),
Cc1ccc(C(=O)c2cn(-c3ccc(F)c(Cl)c3)nn2)cc1,inactive,
NC1CCN(c2cccc(Cl)n2)CC1,inactive,
COc1ccc(S(=O)(=O)N2CCN(CC(=O)Nc3cc(OC)cc(OC)c3)CC2)cc1,14.1 µM (active),
O=C(c1cccc(F)c1)N1CCC2(CC1)CCN(C(c1ccccc1)c1ccccc1)CC2,inactive,
Oc1ccc(Br)cc1CNn1cnnc1,inactive,
CO[C@H]1COC(=O)[C@@H](C)COC(=O)[C@@H](Cc2ccccc2)NC(=O)C/C=C\[C@H]1C,,10.6% [at 11.4 µM] (inactive)
O=C(CSc1nc2ccccc2s1)c1sc2sc3ccccc3[n+]2c1O,,-17.6% [at 11.4 µM] (inactive)
C/C(=C(/CCO)SSC[C@@H]1CCCO1)N(C=O)Cc1cnc(C)nc1N,inactive,

SMILES,AC50,"activity, negative = inhibition"
COc1cc(/C=C(\C#N)C(=O)c2ccc(O)c(O)c2)cc(I)c1O,inactive,
COc1ccccc1N1CCN(CCCNc2cc(=O)n(C)c(=O)n2C)CC1,inactive and 7.94 µM (active),
CC(=O)Nc1ccc(S(=O)(=O)NCC2CCC(C(=O)NCCC(C)C)CC2)cc1 (configuration not stated),31.6 µM (active),
COCCn1c(=O)c(-c2cc(F)cc(F)c2)nc2cnc(N3CCN(C)CC3)nc21,inactive,
C[C@@](Cc1ccc(O)c(O)c1)(NN)C(=O)O,inactive,
COCCn1c(=O)c(-c2ccc(F)cc2)nc2cncnc21,inactive,
C1COC(NC(C2CC2)C2CC2)=N1,inactive,
O=C(O)c1cccc(SSc2cccc(C(=O)O)c2)c1,,-33.7% [at 11.4 µM] (inactive)
O=[N+]([O-])c1ccc(C2CCCC/C2=N\OCc2cccc(F)c2)c([N+](=O)[O-])c1 (configuration not stated),7.08 µM (active),
Cc1cccc(CCNc2nc3ccccc3n3nnnc23)c1,1.58 µM (active),
Cc1ccc(-n2cc(C(=O)c3ccc4ccccc4c3O)cn2)cc1,inactive,
O=C(c1cnccn1)N1CCC2(CCCN(c3ncccn3)C2)CC1,inactive,
NS(=O)(=O)c1cc2c(cc1Cl)NC(CSCc1ccccc1)=NS2(=O)=O,,3.64% [at 25.6 µM] (inactive)
N[C@](CC1c2ccccc2Oc2ccccc21)(C(=O)O)[C@@H]1C[C@@H]1C(=O)O,inactive,
COc1ccc(NC(=O)Cn2cccc2)c(OC)c1,2.24 µM (active),
COc1ccc2[nH]cc(CCNc3ncncc3-c3cccc(NS(C)(=O)=O)c3)c2c1,5.01 µM (active),
O=C1C[C@@H](O)[C@@H](O)[C@H]2[C@@H]3C(=O)N(Cc4ccc5c(c4)OCO5)C(=O)[C@@H]3CC[C@H]12,,37.1% [at 11.4 µM] (inactive) and -14% [at 11.4 µM] (inactive)
O=C(O)/C=C1\NC(=O)c2ccccc21,inactive,
c1ccc2c(c1)oc1c(NCCCn3ccnc3)ncnc12,3.55 µM (active),
COc1ccccc1-c1cc(NCc2cnc(C)cn2)ncn1,15.8 µM (active),
CC(=O)Nc1nnc(SCc2ccc(F)cc2)s1,8.91 µM (active),
O=C(NCC1CCCO1)/C(=C\c1ccco1)NC(=O)c1ccccc1 (configuration not stated),inactive,
COc1ccccc1CC(=O)Nc1cc2oc3ccccc3c2cc1OC,6.31 µM (active),
N#Cc1c(SCC(N)=O)nsc1SCc1ccccc1Cl,1.12 µM (active),
O=C(N/N=C/c1ccc(O)cc1)c1csc2ccccc12,14.1 µM (active),

SMILES,AC50,"activity, negative = inhibition"
O=C1OC2CC3CC1CC(O)(C3)C2 (configuration not stated),inactive,
CC[N+](C)(CC)CCOC(=O)C1c2ccccc2Oc2ccccc21,inactive,
COc1ccccc1-c1cc(N(C)Cc2ccco2)ncn1,3.98 µM (active),
O=C(O)/C=C\c1ccc(O)c(O)c1,inactive,
CN1CCN(S(=O)(=O)c2cc([N+](=O)[O-])ccc2N2CCCCCC2)CC1,0.631 µM (active),
c1ccc2c(c1)nnn2CN1CCOCC1,,22.7% [at 11.4 µM] (inactive)
CC(=O)Nc1ccc(Cc2ccc3[nH]c(=O)cc(C)c3c2)cc1,,3.04% [at 11.4 µM] (inactive)
O=S(=O)(NCc1cn2ccsc2n1)c1ccc(Oc2ccccc2)cc1,10 µM (active),
Cc1ccc(NC2c3ncccc3C(=O)N2Cc2ccc(F)cc2)cc1 (configuration not stated),5.01 µM (active),
Cc1cccc(OCCn2c(-c3ccco3)nc3ccccc32)c1,1.58 µM (active),
Cc1nc2cnc(Nc3ccccc3)nc2n(Cc2cccs2)c1=O,inactive,
CS(=O)(=O)Nc1cccc(-c2ccc3ncnc(NCc4cccnc4)c3c2)c1,0.0501 µM (active),
O=C(N/N=C\c1cn(-c2ccccc2)nc1-c1ccccc1)c1ccc(Br)o1,2 µM (active),
COc1ccc(/C(O)=C2/C(=O)C(=O)N(CCN3CCOCC3)C2c2ccc(C)cc2)cc1 (configuration not stated),inactive,
CCCCN1CCCC[C@H]1C(=O)Nc1c(C)cccc1C,,-18.3% [at 25.6 µM] (inactive)
Clc1ccccc1-c1nc(-c2ccncc2)no1,0.0631 µM (active),
Cc1ccccc1C(=O)N1CCN(c2ccc([N+](=O)[O-])c(NCc3ccco3)c2)CC1,3.16 µM (active),
C[C@@]12CCC(=O)C=C1CC[C@H]1[C@H]3CC[C@](O)(C(=O)CO)[C@]3(C)CC(=O)[C@@H]12,inactive,
CC(N)=NCc1cccc(CN)c1,inactive,
Cc1cccc(-n2nnc3cnn(C)c3c2=O)c1,inactive,
Nc1nc(Cl)nc2c1ncn2[C@@H]1O[C@@H](COP(=O)(O)OP(=O)(O)OP(=O)(O)O)[C@@H](O)[C@H]1O,inactive,
CN(C)CC/C=C1\c2ccccc2COc2ccccc21,inactive,
CCOC(=O)[C@H](CCc1ccccc1)N[C@@H](C)C(=O)N1CCC[C@H]1C(=O)O,inactive,
CN(C)CCNC(=O)c1cc(Br)ccc1Cl,inactive,
Cc1ccccc1-c1cc(Nc2ccccc2)ncn1,3.16 µM (active),

SMILES,AC50,"activity, negative = inhibition"
Cc1nc2cnc(N3CCN(C)CC3)nc2n(C)c1=O,inactive,
Cc1cnc(CNc2ccnc(-c3cccc(NS(C)(=O)=O)c3)n2)cn1,inactive,
COc1ccc(-c2nc3cnc(N4CCOCC4)nc3n(C[C@H]3CCCO3)c2=O)cc1,inactive,
CN(Cc1ccco1)c1ncncc1-c1ccc2c(c1)OCO2,0.126 µM (active),
CC[C@@H]1OC(=O)[C@H](C)[C@H](O[C@@H]2C[C@](C)(OC)[C@H](O)[C@H](C)O2)[C@H](C)[C@H](O[C@@H]2O[C@@H](C)C[C@@H](N(C)C)[C@@H]2O)[C@](C)(O)C[C@H](C)C(=O)[C@H](C)[C@H](O)[C@]1(C)O,inactive,
COc1ccc(OC)c(C(=O)CN2C(=O)NC(C)(c3ccccc3)C2=O)c1 (configuration not stated),0.224 µM (active),
CN(CCc1ccc(Cl)c(Cl)c1)CCN1CCCCCC1,inactive,
Cc1cnc(CNc2cc(-c3ccc(C(=O)N(C)C)cc3)ncn2)cn1,inactive,
CCOC(=O)CC(NC(=O)c1cccs1)c1ccc(OCC)cc1 (configuration not stated),2.82 µM (active),
CN1CC(c2ccccc2)C2(COc3ccccc3C2=O)C12C(=O)Nc1ccccc12 (configuration not stated),1.12 µM (active),
COc1ccc(CCN(C)CCc2ccc(OC)c(OC)c2)cc1OC,inactive,
O=C(Nc1cccc(C(F)(F)F)c1)C1CCCN1S(=O)(=O)c1cccc2cccnc12 (configuration not stated),11.2 µM (active),
O=C(O)c1cccnc1Nc1cccc(C(F)(F)F)c1,inactive,
CCn1c(N2CCN(C(=O)Nc3ccc(F)cc3)CC2)nc2ccccc21,31.6 µM (active),
COc1ccc([C@@H](C)c2cc3c(cc2O)OCO3)cc1,0.1 µM (active),
COc1ccc(C(=O)N2CCC[C@@]3(CCN(Cc4ccc(C#N)cc4)C3)C2)cc1,inactive,
O=S(=O)(NCc1cc(-c2ccc(Cl)cc2)no1)c1ccc(Cl)cc1,1.58 µM (active),
CCOc1ccccc1/C=C(\C#N)C(N)=O,,-18.7% [at 11.4 µM] (inactive)
C[C@H](C(=O)O)c1cccc(Oc2ccccc2)c1,,6.23% [at 25.6 µM] (inactive)
c1ccc(Nc2ncnc3ccc(-c4cccnc4)cc23)cc1,inactive,
O=C(c1cc(C(F)(F)F)cc(C(F)(F)F)c1)N1CCC2(CC1)CN(c1ccccc1)C2,inactive,
N#C/C(=C\c1ccc(O)c(O)c1)C(=O)NCCCc1ccccc1,10 µM (active),

# From PubChem BioAssay AID1851 (National Center for Advancing Translational Sciences (NCATS), 2009)
